Bioassay records (PubChem BioAssay)
sEH inhibitor = blocks human soluble epoxide hydrolase activity; P34913; recombinant human sEH enzymatic activity assay; inhibition, % at 2 µM; 0.34% of 91,000 active; in the data active = inhibition above about 80%
CYP2C9 inhib = inhibitors of human CYP2C9; inhibition, % at 5 µM; CYP2C9 Supersomes, luciferin-H conversion, luminescence; P11712; 20% of 96,000 active; AID 777;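 active = blocking of liver enzyme CYP2C9 beyond about 50% at 5 µM, limit read from the data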
Target sequence (P11712 whole entry, looked up): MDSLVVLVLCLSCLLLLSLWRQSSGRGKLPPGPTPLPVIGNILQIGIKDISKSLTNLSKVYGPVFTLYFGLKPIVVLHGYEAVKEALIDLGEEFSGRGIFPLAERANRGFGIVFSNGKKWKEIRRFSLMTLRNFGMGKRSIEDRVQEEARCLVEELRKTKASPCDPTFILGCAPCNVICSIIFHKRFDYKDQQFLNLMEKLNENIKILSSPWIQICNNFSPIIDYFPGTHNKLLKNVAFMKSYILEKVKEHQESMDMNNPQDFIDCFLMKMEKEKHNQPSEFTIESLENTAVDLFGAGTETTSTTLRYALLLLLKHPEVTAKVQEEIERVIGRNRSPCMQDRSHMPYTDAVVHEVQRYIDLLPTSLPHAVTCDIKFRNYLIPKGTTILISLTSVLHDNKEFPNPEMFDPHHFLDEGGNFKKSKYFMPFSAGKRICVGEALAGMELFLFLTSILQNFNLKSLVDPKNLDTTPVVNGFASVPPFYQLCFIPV
sEH act = increases human soluble epoxide hydrolase activity. purified human sEH enzymatic activity, activator screen. activation, % at 2 µM. P34913. 0.04% of 91,000 active; in the data active = activation above about 37%
CYP2C19 activ = activators of human cytochrome P450 2C19; recombinant CYP2C19, luciferin-H EGE luminescence; active compounds read high; 0 = fully inhibited enzyme, 1 = untreated enzyme; 96,000 tested, under 10 active; activation factor at 5 µM; P33261;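 active = activation factor of at least 2 at 5 µM in the primary screen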;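 also: 0 = wells with 2.5 mM tranylcypromine and 1 = vehicle-only wells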
CYP2C9 act = increases human cytochrome P450 2C9 activity | activation factor at 5 µM | recombinant CYP2C9, luciferin-H conversion, luminescence; active compounds read high; factor 1 = untreated enzyme, 0 = blocked | 1.4% of 96,000 active | P11712;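 active = activation factor of 2 or more for CYP2C9 at a 5 µM dose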;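 also: 0 = sulfaphenazole-blocked wells and 1 = vehicle-only wells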
CYP2C19 inh = inhibitors of human CYP2C19 | P33261 | 21% of 96,000 active | inhibition, % at 5 µM | CYP2C19 Supersomes, luciferin-H EGE luminescence, 30 min;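 active = CYP2C19 inhibition above a set limit at 5 µM in the primary screen, cut at about 50% in these data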;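 also: plate controls were negative control wells for no effect and 2.5 mM tranylcypromine positive control for full effect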
An asterisk follows results filed as active; . = not tested or not shown. In the library only some 27% were active in any assay of this set; here they are far more common.

SMILES | sEH inhibitor | CYP2C9 inhib | sEH act | CYP2C19 activ | CYP2C9 act | CYP2C19 inh
Clc1ccc(Nc2ccc(-n3ccnc3)nn2)cc1Cl | 4 | 99* | -2 | 0 | 0 | 100*
CCC(C)c1ccc(O)c(NC(=O)c2cncc(Br)c2)c1 (stereo not drawn) | -6 | 50* | 6 | 0.6 | 0.5 | 39
O=P1(O)C=C(c2ccccc2)NC(c2ccccc2)=C1 | -2 | -1 | 5 | 1 | 1 | -1
COCc1[nH]nc2c1C(c1ccccc1F)C(C#N)=C(N)O2 (stereo not drawn) | . | -5 | . | 0.9 | 1 | 13
COc1cc2c(cc1OC)C1(Nc3c-2c(C)nn3-c2ccccc2)C(=O)Nc2ccccc21 (stereo not drawn) | 1 | 66* | -4 | 0.9 | 0.3 | 11
Cc1ccc2c(c1)nnn2C1CCN(S(=O)(=O)c2ccc(C(=O)N3CC(C)CC(C)C3)cc2)CC1 (stereo not drawn) | . | 88* | . | 0 | 0.1 | 98*
CCc1nnc(NC(=O)CSc2nnc(-c3ccc(S(=O)(=O)N(CC)CC)cc3)n2CC)s1 | 7 | 32 | -5 | 1 | 0.7 | 2
Cc1cc(C(=O)Nc2cccc(O)c2)co1 | . | 14 | . | 0.8 | 0.9 | 16
CCC(Oc1ccccc1)C(=O)Nc1ccccn1 (stereo not drawn) | 14 | 44 | -11 | 0.3 | 0.6 | 75*
CCNc1nc(NC(C)C)nc(N(C#N)CCOc2ccccc2)n1 | 5 | 39 | -3 | 0.4 | 0.6 | 60*
CCn1ncc([N+](=O)[O-])c1C(=O)N1CCCC1 | -14 | -13 | 18 | 1.2 | 1.1 | -22
O=c1ccc(NS(=O)(=O)c2ccc(Cl)cc2)cn1Cc1ccc(Cl)c(Cl)c1 | -7 | 90* | 7 | 0 | 0.1 | 97*
CC(C)C(NS(=O)(=O)c1cccc2nsnc12)C(=O)Nc1nc2ccc(Cl)cc2s1 (stereo not drawn) | . | -10 | . | 0.8 | 1.1 | 18
O=C(NCCNC(=O)c1cc(OCC(F)(F)F)ccc1OCC(F)(F)F)Nc1cccc(C(F)(F)F)c1 | 14 | 67* | -13 | 0.6 | 0.3 | 41
CN1CCc2nc(SCCOc3ccccc3)c(C#N)cc2C1 | 4 | 49 | -1 | 0.1 | 0.5 | 91*
CC1CCN(c2oc(Cc3cccc4ccccc34)nc2C#N)CC1 | 14 | 76* | -13 | 0.1 | 0.2 | 93*
C=CCOC(=O)C(C#N)c1nc2ccccc2nc1N1CCN(Cc2ccccc2)CC1 (stereo not drawn) | . | 64* | . | 0.4 | 0.4 | 57*
CC(C)Cc1cc(C(=O)N2N=C(C(F)F)CC2(O)C(F)F)c2ccccc2n1 (stereo not drawn) | 2 | . | 3 | . | . | .
CCCCOC(=O)n1ccc(C(=O)Nc2ccccc2OC)n1 | -3 | -111 | 1 | 0.9 | 2.1* | 10
CC(=O)OCc1c(C(F)(F)F)nn(C)c1Oc1ccccc1 | . | 22 | . | 0.1 | 0.8 | 92*
COc1ccc(CN(C(=O)c2ccc(-c3ccccc3)[nH]2)C(C(=O)NCC2CCCO2)c2ccc(C)o2)cc1 (stereo not drawn) | -12 | 46 | 15 | 0.4 | 0.5 | 58*
Cc1cc(S(=O)(=O)Nc2ccc(C(=O)N3CCN(C(=O)c4ccco4)CC3)cc2)ccc1F | 1 | 46 | 2 | 0.9 | 0.5 | 13
CCOC(=O)C1(S(=O)(=O)c2ccc(Cl)cc2)CCN(Cc2ccc(Cl)cc2)CC1 | -13 | 69* | 10 | 0.4 | 0.3 | 57*
CCOC(=O)c1nnc(-c2ccccc2)o1 | 2 | -6 | -6 | 1.1 | 1.1 | -5
Cc1nn(Cc2ccccc2)c(C)c1NC(=O)CSc1nc(C2CC2)nc2c1cnn2-c1ccccc1 | 12 | 64* | -9 | 0.9 | 0.4 | 11
SMILES | sEH inhibitor | CYP2C9 inhib | sEH act | CYP2C19 activ | CYP2C9 act | CYP2C19 inh
Cc1cc(C)n(-c2nc3c(c(=O)n(C)c(=O)n3C)n2C)n1 | . | -16 | . | 1.1 | 1.2 | -11
Cc1nn(C)c(C)c1CN(C)C(=O)c1cnn2c1NC(c1ccccc1)CC2C(F)(F)F (stereo not drawn) | -12 | 65* | 11 | 0.7 | 0.3 | 32
COc1cccc(Cn2nnc(C(=O)Nc3ccc(C)cc3)c2N)c1 | -12 | -108 | 13 | 0.8 | 2.1* | 25
CC1(C)CC(=O)C2=C(C1)NC(=O)CC2c1ccc(N(CCC#N)CCC#N)cc1 (stereo not drawn) | . | -8 | . | 1.1 | 1.1 | -7
CCn1c(SCC(=O)Nc2cccc(NC(C)=O)c2)nnc1C(C)C | 11 | -22 | -6 | 1.1 | 1.2 | -13
O=C(COc1ccc(F)cc1)Nc1ccc(-n2cnnn2)cc1 | -6 | 25 | 6 | 0.2 | 0.8 | 76*
Cc1cc(S(=O)(=O)N(C)CCc2ccccc2)ccc1-n1cnnn1 | . | 26 | . | 0.4 | 0.7 | 57*
Cn1c(SCc2nc(-c3cccs3)no2)nnc1C1CCCCC1 | 11 | 46 | -6 | 0.2 | 0.5 | 78*
CC(=O)Nc1ccc(NC(=O)C2CCN(S(=O)(=O)c3cccc4nonc34)CC2)cc1 | 5 | 32 | -8 | 1 | 0.7 | 3
Cc1ccc(CNC(=O)COC(=O)c2cnccn2)cc1 | -6 | 1 | 4 | 0.8 | 1 | 20
COc1cc(NC(=S)NN2CCOCC2)cc(OC)c1 | -1 | . | -1 | . | . | .
O=C(Cn1ccc2ccccc2c1=O)NCCC(=O)Nc1ccc2c(c1)OCCO2 | . | 40 | . | 0.9 | 0.6 | 10
O=C(O)c1sc2cc(C(F)(F)F)cnc2c1-c1ccccc1 | -6 | -10 | 8 | 1 | 1.1 | -3
Cc1ccccc1NS(=O)(=O)c1cc(C(=O)Nc2cccc(N(C)S(C)(=O)=O)c2)ccc1C | 47 | 78* | -46 | 0.6 | 0.2 | 38
Cc1cc(C(=O)NCCCN2CCCC2=O)no1 | -4 | -15 | 2 | 1.1 | 1.2 | -12
CCOC(=O)C1=C(C)NC(SCC(N)=O)=C(C#N)C1c1ccncc1 (stereo not drawn) | 0 | 75* | -3 | 0.2 | 0.2 | 82*
CCOC(=O)c1c(NC(=O)Cc2cccs2)sc(C(=O)N2CCCCC2)c1C | 15 | 65* | -13 | 0.3 | 0.3 | 65*
COCCNC(=O)C(OC(=O)CC1Sc2ccccc2NC1=O)c1ccccc1 (stereo not drawn) | 3 | . | 1 | . | . | .
Cc1cc(C(=O)CSc2nnc(N)s2)c(C)n1CCc1ccc(F)cc1 | 1 | 88* | -1 | 0 | 0.1 | 96*
Cc1cccc(C(=O)NCC2CCCO2)c1 (stereo not drawn) | 1 | . | 3 | . | . | .
CCCn1c(SCC(=O)NCc2ccccc2)nnc1-c1ccncc1 | -1 | 2 | 2 | 0.8 | 1 | 16
Fc1ccc2c(c1)C(c1ccc(N3CCOCC3)cc1)=NNC(c1cccs1)=N2 | 0 | 84* | 2 | 0.1 | 0.2 | 90*
Cc1ccc(CSc2nc3c(c(=O)[nH]2)C(c2ccncc2)C2=C(CCCC2=O)N3)cc1 (stereo not drawn) | 3 | 95* | 1 | 0.1 | 0.1 | 94*
COC(=O)C1=C(N)Oc2cc(C)[nH]c(=O)c2C1c1cccnc1 (stereo not drawn) | 8 | 12 | -5 | 0.8 | 0.9 | 16
Cc1ccc(-n2nc(C)c3c2OC(N)=C(C#N)C3c2ccc(F)cc2)cc1 (stereo not drawn) | 0 | 6 | 0 | 0.9 | 0.9 | 10
